Measured values from PubChem BioAssay AID1159580 (chemical genetic matrix, 2015).
The campaign covered roughly 5,500 compounds. About 2,000 (36%) were called active. About 18% were inconclusive and are not listed. The list shows a part of the results. Values without a mark were called inactive. No stated cut-off is given here; in the data, active means normalized growth mostly below about 0.91 (no sharp cut-off); inconclusive means no clear call, values can overlap the other calls; inactive means mostly above about 0.92.

Test: chemical genetic growth profiling, strain panel (AID 1159580);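 further: tested at 20 µM; growth read once vehicle control cultures reached saturation at 30 °C; 1 = growth at the plate median or of vehicle wells; lower values mean less growth of the strain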
Conditions: S. cerevisiae deletion strains, growth OD
[1] = locus YAL013W, strain DEP1, active compounds read low
[2] = locus YNL153C, strain GIM3, active compounds read low
[3] = locus YPL055C, strain LGE1, active compounds read low
[4] = locus YDL101C, strain DUN1, active compounds read low
[5] = locus YHR030C, strain SLT2, active compounds read low

In the case of `O=C(O)CN(CCN(CC(=O)O)CC(=O)O)CCN(CC(=O)O)CC(=O)O`, the normalized growth [1] is reported as 0.278 (active), the normalized growth (locus YAL040C, strain CLN3, active compounds read low) is reported as 1.03 and the normalized growth (locus YDR363W, strain ESC2, active compounds read low) is reported as 0.194 (active). For the same compound, the normalized growth (locus YER002W, strain NOP16, active compounds read low) was 1.01, the normalized growth [2] was 1.16 and the normalized growth (locus YNL175C, strain NOP13, active compounds read low) was 1.01. The normalized growth (locus YNL197C, strain WHI3, active compounds read low) was 1.02, the normalized growth (locus YNL224C, strain SQS1, active compounds read low) was 1 and the normalized growth (locus YOR083W, strain WHI5 (second series), active compounds read low) was 1.07. The normalized growth [3] was 0.198 (active).
With `N/C(=N/OC(=O)Nc1cccc(C(F)(F)F)c1)c1ccc(OC(F)(F)F)cc1` the normalized growth (locus YAR019C, strain CDC15, active compounds read low) was 0.983, the normalized growth (locus YBL105C, strain PKC1, active compounds read low) was 1 and the normalized growth (locus YBR135W, strain CKS1, active compounds read low) was 0.979. For the same compound, the normalized growth (locus YBR136W, strain MEC1, active compounds read low) was 0.985, the normalized growth (locus YBR160W, strain CDC28, active compounds read low) was 0.969 and the normalized growth (locus YDL017W, strain CDC7, active compounds read low) was 0.995. For the same compound, the normalized growth (locus YDL028C, strain MPS1, active compounds read low) was 0.972, the normalized growth [4] was 0.989 and the normalized growth (locus YDL108W, strain KIN28, active compounds read low) was 0.975. For the same compound, the normalized growth (locus YDL132W, strain cdc53, active compounds read low) was 0.979, the normalized growth (locus YDL214C, strain PRR2, active compounds read low) was 0.895 and the normalized growth (locus YDR052C, strain DBF4, active compounds read low) was 0.998. The normalized growth (locus YDR054C, strain cdc34, active compounds read low) was 0.971, the normalized growth (locus YDR226W, strain ADK1, active compounds read low) was 0.971 and the normalized growth (locus YDR477W, strain SNF1, active compounds read low) was 0.822. For the same compound, the normalized growth (locus YER123W, strain YCK3, active compounds read low) was 0.524 (active), the normalized growth (locus YER133W, strain GLC7, active compounds read low) was 0.893 and the normalized growth (locus YFL009W, strain cdc4, active compounds read low) was 0.953. The normalized growth (locus YFL029C, strain CAK1, active compounds read low) was 0.981, the normalized growth (locus YFR003C, strain YPI1, active compounds read low) was 0.994 and the normalized growth (locus YFR019W, strain FAB1, active compounds read low) was 0.745 (active). For the same compound, the normalized growth (locus YFR028C, strain CDC14, active compounds read low) was 0.976, the normalized growth (locus YGR040W, strain KSS1, active compounds read low) was 0.837 and the normalized growth (locus YGR052W, strain FMP48, active compounds read low) was 0.551 (active). The normalized growth (locus YGR092W, strain DBF2, active compounds read low) was 0.616, the normalized growth [5] was 0.21 (active) and the normalized growth (locus YHR079C, strain IRE1, active compounds read low) was 0.306 (active). The normalized growth (locus YHR082C, strain KSP1, active compounds read low) was 0.496 (active), the normalized growth (locus YHR205W, strain SCH9, active compounds read low) was 0.882 and the normalized growth (locus YIL147C, strain SLN1, active compounds read low) was 0.988. For the same compound, the normalized growth (locus YJL095W, strain BCK1, active compounds read low) was 0.287 (active), the normalized growth (locus YJL128C, strain PBS2, active compounds read low) was 0.93 and the normalized growth (locus YJL157C, strain FAR1, active compounds read low) was 0.905. It also gave a normalized growth (locus YJR016C, strain ILV3, active compounds read low) of 0.988, a normalized growth (locus YJR066W, strain TOR1 (second series), active compounds read low) of 0.731 and a normalized growth (locus YJR066W, strain TOR1, active compounds read low) of 0.555. The normalized growth (locus YKL048C, strain ELM1, active compounds read low) was 0.874, the normalized growth (locus YKL067W, strain YNK1, active compounds read low) was 0.883 and the normalized growth (locus YKL101W, strain HSL1, active compounds read low) was 0.743. The normalized growth (locus YKL193C, strain SDS22, active compounds read low) was 0.985, the normalized growth (locus YKL203C, strain TOR2, active compounds read low) was 0.895 and the normalized growth (locus YLR113W, strain HOG1, active compounds read low) was 0.361 (active). For the same compound, the normalized growth (locus YLR133W, strain CKI1, active compounds read low) was 0.887, the normalized growth (locus YLR403W, strain SFP1, active compounds read low) was 0.914 and the normalized growth (locus YML070W, strain DAK1, active compounds read low) was 0.716. For the same compound, the normalized growth (locus YMR001C, strain CDC5, active compounds read low) was 0.983, the normalized growth (locus YMR205C, strain PFK2 (second series), active compounds read low) was 0.906 and the normalized growth (locus YMR277W, strain FCP1, active compounds read low) was 0.97. It also gave a normalized growth (locus YNL006W, strain LST8, active compounds read low) of 0.977, a normalized growth (locus YNL020C, strain ARK1, active compounds read low) of 0.794 and a normalized growth (locus YNL161W, strain CBK1, active compounds read low) of 0.996. For the same compound, the normalized growth (locus YNL183C, strain NPR1, active compounds read low) was 0.53 (active), the normalized growth (locus YNL207W, strain RIO2, active compounds read low) was 0.995 and the normalized growth (locus YNL222W, strain SSU72, active compounds read low) was 0.973. The normalized growth (locus YNL307C, strain MCK1 (second series), active compounds read low) was 0.814, the normalized growth (locus YOL078W, strain AVO1, active compounds read low) was 0.983 and the normalized growth (locus YOL136C, strain PFK27, active compounds read low) was 0.821. For the same compound, the normalized growth (locus YOR061W, strain CKA2, active compounds read low) was 0.883, the normalized growth (locus YOR119C, strain RIO1, active compounds read low) was 0.869 and the normalized growth (locus YOR231W, strain MKK1, active compounds read low) was 0.269 (active). For the same compound, the normalized growth (locus YOR329C, strain SCD5, active compounds read low) was 0.993, the normalized growth (locus YPL031C, strain PHO85, active compounds read low) was 0.749 and the normalized growth (locus YPL153C, strain RAD53, active compounds read low) was 0.485 (active). The normalized growth (locus YPL204W, strain HRR25, active compounds read low) was 0.684, the normalized growth (locus YPL209C, strain IPL1, active compounds read low) was 0.992 and the normalized growth (locus YPL256C, strain CLN2, active compounds read low) was 0.456 (active). For the same compound, the normalized growth (locus YPR025C, strain CCL1, active compounds read low) was 0.99, the normalized growth (locus YPR106W, strain ISR1, active compounds read low) was 0.976 and the normalized growth (locus YPR111W, strain DBF20, active compounds read low) was 0.946. The normalized growth (strain NNK1, active compounds read low) was 0.98 and the normalized growth (strain TSCII, active compounds read low) was 0.986.
With `O=C(Nc1ccc(OC(F)(F)F)cc1)Nc1cccc(C(=O)O)c1` the normalized growth [1] was 1.01, the normalized growth (locus YBR229C, strain ROT2, active compounds read low) was 0.999 and the normalized growth (locus YCL061C, strain MRC1, active compounds read low) was 1.01. The normalized growth [4] was 1.01, the normalized growth (locus YDL134C, strain PPH21, active compounds read low) was 1.04 and the normalized growth (locus YDR150W, strain NUM1, active compounds read low) was 0.947. The normalized growth (locus YEL061C, strain CIN8, active compounds read low) was 1.02, the normalized growth (locus YGR078C, strain PAC10, active compounds read low) was 1 and the normalized growth [5] was 1.02. For the same compound, the normalized growth (locus YHR087W, strain rtc3, active compounds read low) was 1.02, the normalized growth (locus YJL187C, strain SWE1, active compounds read low) was 1.01 and the normalized growth (locus YJR043C, strain POL32, active compounds read low) was 0.974. The normalized growth (locus YJR075W, strain HOC1, active compounds read low) was 1.01, the normalized growth (locus YLR039C, strain RIC1, active compounds read low) was 0.995 and the normalized growth (locus YLR058C, strain SHM2 (second series), active compounds read low) was 1.01. For the same compound, the normalized growth (locus YLR085C, strain ARP6, active compounds read low) was 1.07, the normalized growth (locus YLR262C, strain YPT6, active compounds read low) was 0.981 and the normalized growth (locus YML094W, strain GIM5, active compounds read low) was 1.02. For the same compound, the normalized growth (locus YMR219W, strain ESC1, active compounds read low) was 1, the normalized growth (locus YMR263W, strain SAP30, active compounds read low) was 1.02 and the normalized growth (locus YMR307W, strain GAS1, active compounds read low) was 1.08. It also gave a normalized growth [2] of 0.988, a normalized growth (locus YNL298W, strain CLA4 (second series), active compounds read low) of 1 and a normalized growth (locus YNL322C, strain KRE1, active compounds read low) of 0.999. It also gave a normalized growth (locus YNR030W, strain Alg12, active compounds read low) of 1.04, a normalized growth [3] of 0.999 and a normalized growth (locus YPL241C, strain CIN2, active compounds read low) of 1.03. The normalized growth (locus YPR135W, strain CTF4, active compounds read low) was 0.996.
